The values below come from PubChem BioAssay (NCATS).

The nature of assay [1]: Quantitative High-Throughput drug screen in 47 multiple myeloma cell lines against the NCATS MIPE library collection: KMS34_JCRB cell viability assay (AID 1918985). Also: nearly all actives have a fitted effect of over 40% in size. Also: potency is read from the fitted curve at half-maximal effect. Summed up:
(§1)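 500 cells/well; MIPE 4.0 drugs pin-transferred; 48 h, 37C, 5% CO2. CellTiter-Glo, 5 min RT, luminescence. Controls: DMSO 100%, media 0%.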

A short description of assay [2]: Quantitative High-Throughput drug screen in 47 multiple myeloma cell lines against the NCATS MIPE library collection: OCIMY5_PLB cell viability assay (AID 1918988). Also: nearly all actives have a fitted effect of over 65% in size. Also: potency is read from the fitted curve at half-maximal effect. Summed up:
as §1

The nature of assay [3]: Quantitative High-Throughput drug screen in 47 multiple myeloma cell lines against the NCATS MIPE library collection: OPM1_PLB cell viability assay (AID 1918989). Also: nearly all actives have a fitted effect of over 40% in size. Also: potency is read from the fitted curve at half-maximal effect. Summed up:
as §1

A short description of assay [4]: Quantitative High-Throughput drug screen in 47 multiple myeloma cell lines against the NCATS MIPE library collection: LP1_DSMZ cell viability assay (AID 1918982). Also: nearly all actives have a fitted effect of over 35% in size. Summed up: as §1
Assay [5] is described as follows: Quantitative High-Throughput drug screen in 47 multiple myeloma cell lines against the NCATS MIPE library collection: KMS28PE_JCRB cell viability assay (AID 1918983). Also: nearly all actives have a fitted effect of over 35% in size. Also: potency is read from the fitted curve at half-maximal effect. The method in brief:
as §1

A short description of assay [6]: Quantitative High-Throughput drug screen in 47 multiple myeloma cell lines against the NCATS MIPE library collection: SKMM1_PLB cell viability assay (AID 1919863). Also: nearly all actives have a fitted effect of over 35% in size. Also: potency is read from the fitted curve at half-maximal effect. Particulars: SKMM1 myeloma viability, CellTiter-Glo ATP, 48 h; viability: hits give low values. The method in brief:
as §1
On the technique in general: Cellular ATP, detected with luciferase, serves as a proxy for viable cell number.

The nature of assay [7]: Quantitative High-Throughput drug screen in 47 multiple myeloma cell lines against the NCATS MIPE library collection: L363_DSMZ cell viability assay (AID 1918984). Also: nearly all actives have a fitted effect of over 40% in size. Also: potency is read from the fitted curve at half-maximal effect. The method in brief: as §1
A short description of assay [8]: Quantitative High-Throughput drug screen in 47 multiple myeloma cell lines against the NCATS MIPE library collection: OCIMY7_PLB cell viability assay (AID 1918987). Also: nearly all actives have a fitted effect of over 65% in size. Also: potency is read from the fitted curve at half-maximal effect. Particulars: OCI-MY7 myeloma viability, CellTiter-Glo ATP, 48 h; viability (% of DMSO): at 45.8 µM (top of the series). The method in brief: as §1

Records with an inconclusive call do not appear. Values without a mark were called inactive. Activity calls are given as the source filed them. Calls follow the shape of the dose curve; as a rule, active = well fitted cell-killing curve with a large enough effect; inconclusive = small, poorly fitted or top-dose-only effect, or effect the other way; inactive = no such curve, though single readings can be large or run the other way.

For `Nc1nc2c(c(=O)[nH]1)N(C=O)[C@H](CNc1ccc(C(=O)N[C@@H](CCC(=O)O)C(=O)O)cc1)CN2`, the Potency result in assay [1], in assay [2] and in assay [3] was “inactive” in each case.
For the molecule `Nc1ccn(C[C@@H](CO)OCP(=O)(O)O)c(=O)n1`, the Potency result in assay [4], in assay [5] and in assay [1] was “inactive” throughout.
Regarding `Cn1cnc2c(F)c(Nc3ccc(Br)cc3F)c(C(=O)NOCCO)cc21`, the Potency entry in assay [4], in assay [5], in assay [2] and in assay [3] was “inactive” in each case. Further, the viability – broadly, a read-out of living cells in per cent, often relative to untreated cells – in assay [6] was 115%.
As to `CCCCCN=C(N)NN=Cc1c[nH]c2ccc(OC)cc12`, the Potency was 10.5 µM (active) in assay [5]; 2.09 µM (active) in assay [7]; 7.43 µM (active) in assay [1]; 2.96 µM (active) in assay [8]; 3.72 µM (active) in assay [2]; 0.296 µM (active) in assay [6].
Consider `NC(=O)N1CCC(CC(=O)N2CCC([C@H]3c4ncc(Br)cc4CCc4cc(Cl)cc(Br)c43)CC2)CC1`, for which the Potency is 18.7 µM (active) in assay [5]; 4.18 µM (active) in assay [7]; 20.9 µM (active) in assay [1]; 9.35 µM (active) in assay [2]; 23.5 µM (active) in assay [3]; 18.7 µM (active) in assay [6].
As to `COc1ccc(Nc2nccc(NCCO)n2)cc1`, the Potency entry in assay [7] and in assay [3] was “inactive” each time.
Consider `CN1CCCN(C(=O)c2cccc(-c3ccc(C=C4C(=O)Nc5ccc(Cl)cc54)o3)c2)CC1`, for which the Potency in assay [7] was 6.62 µM (active); in assay [1], 16.6 µM (active); in assay [8], 10.5 µM (active); in assay [2] it was 9.35 µM (active); in assay [3] it was 23.5 µM (active); in assay [6] it was 14.8 µM (active).
For the molecule `CC1(C)[C@H](O[C@H]2O[C@H](C(=O)O)[C@@H](O)[C@H](O)[C@H]2O[C@@H]2O[C@H](C(=O)O)[C@@H](O)[C@H](O)[C@H]2O)CC[C@@]2(C)[C@H]1CC[C@]1(C)[C@H]2C(=O)C=C2[C@H]3C[C@@](C)(C(=O)O)CC[C@]3(C)CC[C@]21C`, the Potency entry in assay [5], in assay [1], in assay [2] and in assay [3] was “inactive” throughout. In assay [6], the viability was 142%.
As to `C[C@H](O)[C@@H]1C(=O)N2C(C(=O)O)=C(S[C@@H]3CN[C@H](CNS(N)(=O)=O)C3)[C@@H](C)[C@@H]12`, the Potency entry in assay [4], in assay [5] and in assay [1] was “inactive” throughout. Also, the viability in assay [6] is 105%.
`Cn1cc(C[C@@H](N)C(=O)O)c2ccccc21`: the Potency is 4.57 µM (active) in assay [1] and 7.24 µM (active) in assay [6]. The Potency result in assay [2] is “inactive”.
On to `CCCCCCCCCCCCCCCC(=O)OC[C@@H](NC(=O)C(Cl)Cl)[C@H](O)c1ccc([N+](=O)[O-])cc1`, for which the Potency entry in assay [4], in assay [5], in assay [7], in assay [1] and in assay [3] was “inactive” in each case.
For the molecule `CC(Cc1ccc(O)c(O)c1)(NN)C(=O)O` (centres undefined), the Potency result in assay [7] is “inactive”. The Potency in assay [6] was 16.6 µM (active).
As for `CC(C)(O)CC[C@@H](O)[C@](C)(O)[C@H]1CC[C@@]2(O)C3=CC(=O)[C@@H]4C[C@@H](O)[C@@H](O)C[C@]4(C)[C@@H]3CC[C@]12C`, the Potency result in assay [4], in assay [1], in assay [8], in assay [2] and in assay [3] was “inactive” each time.
Take `O=C(Nc1nnc(-c2ccco2)o1)c1cc(-c2ccccc2)nc2ccccc12`: the values for the Potency in assay [8], in assay [2] and in assay [3] were 16.6 µM (active), 18.7 µM (active) and 20.9 µM (active), respectively.
As to `CC(=O)N[C@@H]1[C@H](O[C@@H]2c3ccc(c(Cl)c3)Oc3cc4cc(c3O[C@H]3O[C@H](CO)[C@@H](O)[C@H](O)[C@H]3NC(=O)CCCCCCCC(C)C)Oc3ccc(cc3Cl)C[C@H]3NC(=O)[C@H](N)c5ccc(O)c(c5)Oc5cc(O)cc(c5)[C@H](NC3=O)C(=O)N[C@H]4C(=O)N[C@H]3C(=O)N[C@@H]2C(=O)N[C@@H](C(=O)O)c2cc(O)cc(O[C@H]4O[C@H](CO)[C@@H](O)[C@H](O)[C@H]4O)c2-c2cc3ccc2O)O[C@H](CO)[C@@H](O)[C@@H]1O`, the Potency entry in assay [5], in assay [7] and in assay [1] was “inactive” each time. Besides, the viability in assay [6] was 107%.
For `COc1cc([C@@H]2c3cc4c(cc3[C@@H](O[C@@H]3O[C@@H]5CO[C@@H](c6cccs6)O[C@@H]5[C@H](O)[C@@H]3O)[C@H]3COC(=O)[C@H]23)OCO4)cc(OC)c1O`, the Potency was 2.64 µM (active) in assay [5]; 0.833 µM (active) in assay [7]; 1.87 µM (active) in assay [1]; 1.66 µM (active) in assay [2]; 1.18 µM (active) in assay [3]; 5.26 µM (active) in assay [6].
`CC(C(C)N1CC(=O)NC(=O)C1)N1CC(=O)NC(=O)C1` (centres undefined): the Potency result in assay [5] and in assay [3] was “inactive” throughout. Moreover, the viability in assay [6] was 134%.
`Cc1cc(-c2nnc3n2CCCCC3)c(C)n1-c1ccccc1`: the Potency result in assay [4], in assay [5] and in assay [3] was “inactive” throughout. Also, the Potency in assay [2] is 23.5 µM (active).
As for `O=C(O)C(=O)Nc1cccc(C2=NN=N[N]2)c1`, the Potency entry in assay [4], in assay [5], in assay [1], in assay [2] and in assay [3] was “inactive” each time. The viability in assay [6] was 129%.
As for `CCN1CCN(C(=O)N[C@H](C(=O)N[C@@H]2C(=O)N3C(C(=O)O)=C(CSc4nnnn4C)CS[C@@H]23)c2ccc(O)cc2)C(=O)C1=O`, the Potency result in assay [4], in assay [5] and in assay [2] was “inactive” each time.
As for `CC(N[C@H]1CCCC[C@H]1NC(=O)c1ccc(Cl)cc1)c1cccc2ccccc12` (some centres undefined), the Potency entry in assay [4], in assay [5] and in assay [3] was “inactive” throughout. Besides, the Potency in assay [7] was 0.0833 µM (active). For the same molecule, the viability in assay [6] is 94.8%.
